This is an account of results in PubChem BioAssay.

Calls of active or inactive are those of the source.

Experiment [1] concerns Human papillomavirus type 1a protein E7 (residues 44-93). In words: small molecules binding HPV E7 44-93 – biochemical, small-molecule microarray, residues 44-93, 635 nm fluorescence, primary screen (AID 1108).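 Also: E7 fragment applied at 1 µg/mL in TBST for 1 h at 4 C; score combines spot fluorescence with its signal to noise ratio.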 The settings on record: fluorescence 635 nm, higher = more signal.
Experiment [2] is described as follows: hepatitis C replication reporter changes, two-sided – Huh7 cells, luciferase reporter, HCV replication inhibitor project, primary screen (AID 1109).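 Also: huh7 hepatoma cells harbouring a luciferase neomycin HCV replicon reporter; luciferase luminescence as measure of HCV replicon replication; test concentration not given here.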 Particulars: Huh7 HCV replicon luciferase reporter, 48 h; higher = more signal. For orientation: Reporter assays use an easily measured gene product as a stand-in for the process of interest.
In experiment [3] the target is Left-right determination factor 2 (Homo sapiens) (UniProt O00292). The experiment is described as follows: small molecules binding LEFTY2 protein – biochemical, small-molecule microarray, 635 nm fluorescence scan, primary screen (AID 1110). Particulars: higher = more signal.
Sequence of Left-right determination factor 2 (Homo sapiens) (O00292 whole entry, looked up): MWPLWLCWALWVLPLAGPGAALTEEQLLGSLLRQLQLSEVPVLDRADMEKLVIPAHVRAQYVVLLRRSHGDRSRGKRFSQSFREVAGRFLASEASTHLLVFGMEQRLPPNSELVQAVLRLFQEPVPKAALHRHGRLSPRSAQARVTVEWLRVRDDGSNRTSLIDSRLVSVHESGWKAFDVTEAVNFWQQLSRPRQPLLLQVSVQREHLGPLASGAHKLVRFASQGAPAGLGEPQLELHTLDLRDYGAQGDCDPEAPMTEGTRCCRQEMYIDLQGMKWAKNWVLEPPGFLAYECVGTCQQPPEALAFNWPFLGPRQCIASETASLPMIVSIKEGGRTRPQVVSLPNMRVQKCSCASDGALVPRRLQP
For experiment [4], the target named is Calmodulin-1 (Homo sapiens) (UniProt P0DP23). The experiment is described as follows: small molecules binding calmodulin-1 with EGTA – biochemical, small-molecule microarray, Cy5-labelled CALM1, profiling panel (AID 1111).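 Also: labelled calmodulin applied in Tris saline Tween buffer holding calcium plus EGTA and DTT.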 The settings on record: Cy5-CALM1 binding fluorescence, higher = more signal.
The target is the same in experiment [5]. The experiment is described as follows: small molecules binding Ca-loaded calmodulin-1 – biochemical, small-molecule microarray, Cy5-labelled CALM1, plus calcium, artefact control for SMM control-protein annotation, profiling panel (AID 1112).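 Also: score merges spot fluorescence with signal to noise from triplicate slides.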 The settings on record: Cy5-CALM1 binding fluorescence, higher = more signal.
A short description of experiment [6]: probe aWnt5a binding to arrayed compounds – biochemical, biotinylated probe, 635/667 nm fluorescence, primary screen (AID 1113).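 Also: score merges 667 nm fluorescence intensity with signal-to-noise per printed feature.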 The settings on record: small-molecule microarray, higher = more signal.
A short description of experiment [7]: probe aShh binding to arrayed compounds – biochemical, biotinylated probe, 635/667 nm fluorescence, primary screen (AID 1114).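 Also: probe is biotin-labelled aShh protein from a stem cell growth factor screen; measures binding of labelled protein to compounds printed on the slide; score merges feature fluorescence at 667 nm with signal-to-noise.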 Particulars: small-molecule microarray, higher = more signal.
Experiment [8] can be described thus: probe aNog binding to arrayed compounds – biochemical, biotinylated probe, 635/667 nm fluorescence, primary screen (AID 1115).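 Also: probe is biotinylated aNog protein used at 0.15 µg/mL for 1 h at 4 C; z-score combines 667 nm fluorescence of each spot with its signal to noise.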 The settings on record: small-molecule microarray, higher = more signal.
For experiment [9], the target named is Torsin-1A-interacting protein 1 (Homo sapiens) (UniProt Q5JTV8). In words: compound microarray binding of lysate hLAP1 – cell lysate, small-molecule microarray, COS7 lysate, 635/667 nm fluorescence, primary screen (AID 1116). Particulars: 635 nm fluorescence, higher = more signal.
Sequence of Torsin-1A-interacting protein 1 (Homo sapiens) (Q5JTV8 whole entry, looked up): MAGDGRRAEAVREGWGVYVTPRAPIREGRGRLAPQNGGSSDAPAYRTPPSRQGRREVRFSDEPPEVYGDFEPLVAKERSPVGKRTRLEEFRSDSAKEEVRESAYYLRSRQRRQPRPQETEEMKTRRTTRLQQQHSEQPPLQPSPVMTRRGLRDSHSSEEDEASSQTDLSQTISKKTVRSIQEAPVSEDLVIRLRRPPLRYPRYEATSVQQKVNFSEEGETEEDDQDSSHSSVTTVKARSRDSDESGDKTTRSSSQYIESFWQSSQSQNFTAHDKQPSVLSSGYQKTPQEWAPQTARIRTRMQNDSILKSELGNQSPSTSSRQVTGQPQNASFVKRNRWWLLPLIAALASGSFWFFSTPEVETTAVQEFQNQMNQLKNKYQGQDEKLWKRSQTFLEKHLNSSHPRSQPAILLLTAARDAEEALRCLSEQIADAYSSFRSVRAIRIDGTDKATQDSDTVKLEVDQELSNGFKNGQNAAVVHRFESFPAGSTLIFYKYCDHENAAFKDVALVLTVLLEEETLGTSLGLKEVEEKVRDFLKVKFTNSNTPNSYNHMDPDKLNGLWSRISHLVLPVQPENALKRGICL
For experiment [10], the target named is Alpha-bungarotoxin (Bungarus multicinctus) (UniProt P60615). The experiment is described as follows: compounds binding labelled alpha-BTX control protein – biochemical, small-molecule microarray, Alexa647 label, 635/667 nm fluorescence, artefact control for SMM control protein annotation, profiling panel (AID 1117). Particulars: alpha-BTX-A647 binding fluorescence, higher = more signal.
Sequence of Alpha-bungarotoxin (Bungarus multicinctus) (P60615 whole entry, looked up): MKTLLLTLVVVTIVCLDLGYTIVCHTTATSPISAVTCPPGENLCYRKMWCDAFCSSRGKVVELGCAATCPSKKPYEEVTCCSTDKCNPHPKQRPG

The next experiment addresses Albumin (Bos taurus) (UniProt P02769). The experiment is described as follows: compounds binding labelled BSA control protein – biochemical, small-molecule microarray, Alexa647 label, 635/667 nm fluorescence, artefact control for SMM control protein annotation, profiling panel (AID 1118).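 Also: score merges 667 nm emission intensity and signal-to-noise per printed compound spot.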 Particulars: BSA-A647 binding, fluorescence 635 nm, higher = more signal.
Experiment [11] can be described thus: probe aXIP binding to arrayed compounds – biochemical, NeuroSMM set, 635/667 nm fluorescence, primary screen (AID 1119).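 Also: probe is the protein aXip251-270 applied at 1 µg/mL to compound-printed slides; binding of probe to printed compounds measured as 667 nm fluorescence plus signal to noise.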 Particulars: small-molecule microarray, higher = more signal, called active from +8 up or from −8 down.
The nature of experiment [12]: probe aNOTCH3 binding on compound microarray – biochemical, small-molecule microarray, 635/667 nm fluorescence, primary screen (AID 1120).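 Also: probe is a biotin-tagged antibody raised against NOTCH3 rather than NOTCH3 protein; score merges spot fluorescence near 667 nm with spot signal to noise.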 The settings on record: higher = more signal.
Experiment [13] in a line: probe aNOTCH2 binding on compound microarray – biochemical, small-molecule microarray, 635/667 nm fluorescence, primary screen (AID 1121).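 Also: score merges feature fluorescence read at 667 nm with its signal to noise.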 The settings on record: higher = more signal.
Experiment [14] has as its target Carbonic anhydrase 2 (Homo sapiens) (UniProt P00918). In words: compounds binding carbonic anhydrase 2 – biochemical, small-molecule microarray, Alexa647-labelled CAII, profiling panel (AID 1122). Particulars: CAII-A647 binding fluorescence, higher = more signal.
Experiment [15] in a line: COS7 lysate on small-molecule microarray, probe aHis, 635 nm (AID 1123).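 Also: z-score combines 667nm fluorescence intensity with signal-to-noise per printed compound spot.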 Particulars: COS7 cell lysate, fluorescence, higher = more signal.
Experiment [16] in a line: probe aLAP1 signal on lysate-treated microarray – cell lysate, small-molecule microarray, COS7 lysate, primary screen (AID 1124).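 Also: lysate comes from COS7 cells expressing LAP1 and is applied at 0.3 µg/mL; score merges spot fluorescence near 667 nm with signal-to-noise over triplicate slides.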 Particulars: probe aLAP1, fluorescence, higher = more signal.
Another experiment has as its system Sam68 (KHDRBS1). The experiment is described as follows: compounds binding KHDRBS1 protein – biochemical, small-molecule microarray, 635 nm fluorescence, primary screen (AID 1125).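 Also: score merges 667 nm channel intensity with signal to noise over triplicate slides.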 The settings on record: higher = more signal.
Experiment [17] relates to Chordin-like protein 2 (CHRDL2). In words: compounds binding chordin-like 2 – biochemical, small-molecule microarray, 635 nm fluorescence, primary screen (AID 1126).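 Also: printed compound slides probed with Chrdl2 protein at 4 µg/mL for 1 h at 4 C; score merges 667 nm emission intensity with signal to noise over three replicate slides.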 The settings on record: fluorescence 635 nm, higher = more signal.
The target of experiment [18] is Concanavalin-A (Canavalia ensiformis) (UniProt P02866). The experiment is described as follows: compounds binding concanavalin A lectin – biochemical, small-molecule microarray, Alexa647 label, 635 nm, artefact control for SMM control protein annotation, primary screen (AID 1127).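 Also: z combines 667 nm emission intensity with signal-to-noise across three replicate slides.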 Particulars: ConA-A647 binding fluorescence, higher = more signal.
Sequence of Concanavalin-A (Canavalia ensiformis) (P02866 whole entry, looked up): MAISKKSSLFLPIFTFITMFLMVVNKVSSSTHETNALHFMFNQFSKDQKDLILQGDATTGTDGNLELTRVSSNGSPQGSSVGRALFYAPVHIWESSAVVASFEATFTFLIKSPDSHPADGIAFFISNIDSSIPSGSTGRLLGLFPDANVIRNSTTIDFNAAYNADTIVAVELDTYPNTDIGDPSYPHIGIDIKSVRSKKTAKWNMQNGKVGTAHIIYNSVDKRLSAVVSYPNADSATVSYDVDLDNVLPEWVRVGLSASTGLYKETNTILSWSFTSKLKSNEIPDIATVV

Sequence of Albumin (Bos taurus) (P02769 whole entry, looked up): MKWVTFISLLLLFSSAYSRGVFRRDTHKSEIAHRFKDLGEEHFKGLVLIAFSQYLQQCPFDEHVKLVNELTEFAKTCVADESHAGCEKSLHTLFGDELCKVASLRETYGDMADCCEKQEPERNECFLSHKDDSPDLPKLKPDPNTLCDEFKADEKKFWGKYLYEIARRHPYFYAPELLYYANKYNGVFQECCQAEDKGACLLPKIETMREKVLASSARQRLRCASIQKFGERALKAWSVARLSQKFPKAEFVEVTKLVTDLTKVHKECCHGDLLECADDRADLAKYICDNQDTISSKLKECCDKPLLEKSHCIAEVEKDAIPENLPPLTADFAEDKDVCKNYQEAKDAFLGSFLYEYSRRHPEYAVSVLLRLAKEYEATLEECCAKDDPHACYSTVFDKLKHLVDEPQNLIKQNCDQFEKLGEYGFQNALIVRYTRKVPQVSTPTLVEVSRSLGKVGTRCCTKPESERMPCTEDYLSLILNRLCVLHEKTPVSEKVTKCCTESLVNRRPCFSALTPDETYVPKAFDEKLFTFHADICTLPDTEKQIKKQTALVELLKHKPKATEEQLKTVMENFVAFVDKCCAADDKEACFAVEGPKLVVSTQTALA

For the compound `COCCOC(=O)N1C(=O)[C@@]2(c3ccccc31)[C@H](C(=O)N1CCCCCCC1)[C@H]1C(=O)O[C@H](c3ccccc3)[C@H](c3ccccc3)N1[C@@H]2c1ccc(O)cc1`, the composite z-score in experiment [1] was 1.4; in experiment [3], 1.17; in [4], 2.73; in experiment [5], 1.56; in experiment [6], 1.39; in experiment [7], 1.04. In addition, the composite z-score in [8] came to 2.12; in experiment [9], 5.09; in experiment [10], 3.37; in the experiment with Albumin (Bos taurus), 0.816; in experiment [12], 2; in experiment [13], 0.95. The composite z-score was determined as 0.608 in [14]; 3.97 in experiment [15]; 2.11 in experiment [16]; 1.3 in the experiment with Sam68 (KHDRBS1); 1.41 in [17]; 1.03 in experiment [18]. In experiment [2], the z-score was -1.06. The composite Z-score in experiment [11] is 4.39 (inactive).
In the case of `CCCCN1CC=CC23O[C@@H]4C=CCOC(=O)[C@@H]4[C@H]2C(=O)N(CCO)[C@@H]3C1=O` (stereo not given in full), the composite z-score was -0.718 in experiment [1]; -2.32 in [3]; -0.483 in experiment [4]; 0.856 in [5]; -0.119 in [6]; 0.0893 in experiment [7]. The composite z-score in experiment [8] is 0.643; in [9], -0.401; in [10], -1.48; with Albumin (Bos taurus) it was -0.852; in experiment [12], 0.177; in experiment [13], -0.185. The composite z-score was 0.85 in [14]; -0.291 in [15]; -0.217 in experiment [16]; -0.779 with Sam68 (KHDRBS1); -1.68 in experiment [17]; -1.09 in [18]. The compound further displayed a z-score in experiment [2] of 0.407. The composite Z-score in [11] is -0.483 (inactive).
Take `O=C1NC(=O)C2C1C=CC(C(O)c1cccc(O)c1)N2Nc1ccc(Cl)cc1Cl` (stereo not given): the composite z-score in experiment [1] is -0.429; in experiment [3], -0.715; in experiment [4], 0.741; in [5] it was 0.675; in experiment [6], -0.104; in experiment [7], -0.212. For the same compound, the composite z-score is -0.237 in experiment [8]; -0.369 in [9]; 0.369 in experiment [10]; 0.33 with Albumin (Bos taurus); -0.0043 in experiment [12]; 0.0592 in [13]. In addition, the composite z-score in experiment [14] was 0.757; in experiment [15], 1.4; in experiment [16], -0.452; with Sam68 (KHDRBS1), -1.81; in [17], -0.474; in [18] it was -0.0019. Also, the z-score in experiment [2] is -0.591. In addition, the composite Z-score in [11] was -0.136 (inactive).
As to `COCCCN1C(=O)[C@@]2(Cc3ccccc31)c1ccccc1C(=O)N(Cc1ccccc1OC)[C@H]2c1ccc(CO)cc1`, the composite z-score was -0.739 in [1]; -0.283 in [3]; 0.0145 in experiment [4]; -0.0984 in experiment [5]; 0.0759 in [6]; -0.138 in [7]. Besides, the composite z-score is 0.417 in experiment [8]; 0.145 in experiment [9]; 0.212 in experiment [10]; 0.345 in the experiment with Albumin (Bos taurus); -0.147 in [12]; -0.101 in experiment [13]. For the same compound, the composite z-score in experiment [14] was 0.799; in experiment [15], 0.374; in [16], 1.34; in the experiment on Sam68 (KHDRBS1) it was -0.0726; in [17], -1.21; in experiment [18], 0.254. The z-score in experiment [2] was -0.185. Also, the composite Z-score in experiment [11] is 0.449 (inactive).
As for `C=CC(CO)NC(=O)OCC1c2ccccc2-c2ccccc21` (stereo not given), the composite z-score is 0.0077 in [1]; 0.407 in experiment [3]; -0.0914 in experiment [4]; -0.885 in experiment [5]; 0.048 in experiment [6]; -0.426 in experiment [7]. In addition, the composite z-score in experiment [8] is -0.208; in [9] it was -0.141; in [10], 0.252; in the experiment with Albumin (Bos taurus), -0.335; in experiment [12] it was 0.0242; in [13] it was -0.108. For the same compound, the composite z-score in [14] is -0.192; in experiment [15], 0.121; in experiment [16], -0.0184; with Sam68 (KHDRBS1), 0.0668; in experiment [17], 0.566; in experiment [18], 0.47. Besides, the z-score in experiment [2] is -0.479. In experiment [11], the composite Z-score is 0.314 (inactive).
